Screens (PubChem)
This is a sample that favours compounds with a hit; in the whole collection about 4% have one here.
RecA splice inh: Mtb RecA intein splicing inhibitors, primary screen, biochemical, fluorescence, HTS. inhibition, % (no concentration beside the values). cell-free RecA intein splicing. 290,000 compounds, 0.75% hits; in the data active = inhibition above about 30%;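 also: 0% = vehicle wells and 100% = reference inhibitor control wells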
GDH-TPI counter-1: GDH-TPI coupling enzyme inhibitors, primary screen, artefact control for M. tuberculosis FBA inhibitor project, biochemical, absorbance, full deck; GDH-TPI coupled enzyme counterscreen, NADH absorbance; inhibition, % at 4.8 µM; 360,000 compounds, 1.2% hits; AID 588335, 2011; in the data active = inhibition above about 30%;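 also: 0% = DMSO wells and 100% = wells lacking the enzyme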
Mtb FBA inh: Mtb FBA enzyme inhibitors, primary screen, biochemical, fluorescence, strain H37Rv; AID 588726, 2011; inhibition, % at 1 µM; Fructose-bisphosphate aldolase (Mycobacterium tuberculosis (strain ATCC 25618 / H37Rv)), …; 360,000 compounds, 2.3% hits; purified M. tuberculosis FBA, fluorescence read-out;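 also: 0% = vehicle and 100% = reference inhibitor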
Mtb UGM inh: M. tuberculosis UGM enzyme inhibitors, primary screen, biochemical, fluorescence polarization, single point | UDP-galactopyranose mutase (Mycobacterium tuberculosis (strain ATCC 25618 / H37Rv)), … | purified UGM, fluorescence polarization probe displacement | inhibition, % at 10 µM | AID 504406, 2011 | 320,000 compounds, 0.06% hits; in the data active = inhibition above about 10%, passing the limit was not always enough
Rv3671c inh: Rv3671c serine protease inhibitors, primary screen, biochemical, fluorescence polarization, M. tuberculosis H37Rv. P9WHR9. inhibition, % at 5.96 µM. 320,000 compounds, 0.048% hits. AID 2606, 2010; in the data active = inhibition above about 38%;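 also: extracellular domain of Rv3671c used as enzyme; 0% = enzyme with DMSO and 100% = no enzyme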
Target sequence (P9WHR9 whole entry, looked up, the tested form may be a part): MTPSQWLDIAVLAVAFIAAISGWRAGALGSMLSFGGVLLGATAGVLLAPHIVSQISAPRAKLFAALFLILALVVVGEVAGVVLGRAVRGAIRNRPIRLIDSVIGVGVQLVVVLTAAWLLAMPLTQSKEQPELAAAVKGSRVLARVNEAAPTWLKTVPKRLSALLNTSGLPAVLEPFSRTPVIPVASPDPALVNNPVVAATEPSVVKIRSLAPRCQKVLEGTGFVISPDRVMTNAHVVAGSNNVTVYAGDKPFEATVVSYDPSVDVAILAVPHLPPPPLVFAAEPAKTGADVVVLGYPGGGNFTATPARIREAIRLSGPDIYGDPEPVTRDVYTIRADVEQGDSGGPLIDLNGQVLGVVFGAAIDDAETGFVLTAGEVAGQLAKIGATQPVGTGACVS
Mtb bLac sens: beta-lactam sensitization of Mtb H37Rv, H37Rv. M. tuberculosis H37Rv growth with meropenem, percent inhibition. inhibition, % at 25 µM. 330,000 compounds, 0.27% hits; call rule not given here;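 also: growth measured after seven days incubation then overnight dye step; 0% = bacteria only wells and 100% = bacteria with antibiotic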
Mtb FBA inh conf: M. tuberculosis aldolase blockers, biochemical, fluorescence, strain H37Rv, confirmation; shares compounds with Mtb FBA inh; purified M. tuberculosis FBA, fluorescence read-out; inhibition, % at 1 µM; 5,600 compounds, 78% hits; AID 651616, 2012;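 also: 0% = vehicle wells and 100% = reference inhibitor wells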
GDH-TPI counter-2: GDH-TPI coupling enzyme inhibitors, artefact control for M. tuberculosis FBA inhibitor project, biochemical, fluorescence, high throughput. AID 652141, 2013. GDH-TPI coupled enzyme counterscreen. inhibition, % at 1 µM. shares compounds with Mtb FBA inh. 5,600 compounds, 81% hits; in the data active = inhibition above about 10%
The depositor's hits bear a star; . = no result shown; + = active, no number. Rule as the data show it, unless noted: active = inhibition above about 27%; inactive = the rest.

SMILES | RecA splice inh | GDH-TPI counter-1 | Mtb FBA inh | Mtb UGM inh | Rv3671c inh | Mtb bLac sens | Mtb FBA inh conf | GDH-TPI counter-2
CN1CCSc2ccc(C(=O)NCc3ccccc3)cc21 | -6.4 | 17.9 | 95.8* | 2.7 | 3.6 | -1.2 | + | 167.0*
COCc1cc(C)nc(NCCc2ccccc2)c1C#N | -1.6 | 5.9 | 72.0* | -2.1 | -2.7 | 3.2 | + | 181.9*
Cc1cccc(NC(=S)N(CCCN(C)C)Cc2cc3cc4c(cc3[nH]c2=O)OCO4)c1 | -0.7 | 16.4 | 27.4* | -0.3 | -1.7 | -0.1 | 7.6 | -4.0
CC(C)C[C@H]1CN([C@@H](Cc2ccccc2)CN2CCC[C@@H]2CN2C(=O)C(=O)NC[C@@H]2Cc2ccccc2)C(=O)C(=O)N1CCc1ccccc1 | . | . | 0.4 | . | . | . | . | .
CC(Oc1ccc2c(-c3ccccc3)cc(=O)oc2c1)C(=O)NCCCN1CCOCC1 (configuration not stated) | -2.5 | 13.3 | -0.9 | -3.4 | 1.5 | -6.3 | . | .
CN(C)CCN(Cc1cc2cc3c(cc2[nH]c1=O)OCO3)C(=S)NCc1ccco1 | 3.4 | 25.2 | 32.4* | 1.1 | 2.6 | -6.7 | 77.1* | 52.3*
CC(=O)Oc1cc(OC(C)=O)c2c(=O)c(-c3ccc4c(c3)OCCCO4)c(C)oc2c1 | 5.5 | 11.6 | 26.8 | 0.9 | -0.9 | -13.0 | . | .
O=C(NCCO)/C(=C\c1ccc(Br)cc1)NC(=O)c1cccs1 | -1.1 | 10.3 | -0.4 | -4.6 | 0.9 | -2.4 | . | .
Cc1ccc(S(=O)(=O)N2CCN(C(=O)c3ccco3)CC2)c(C)c1 | -0.8 | -2.8 | -1.7 | -2.2 | -67.8 | 5.6 | . | .
CCN1C(=O)c2cccc3c(S(=O)(=O)N(C(C)=O)c4ccc(OC(C)=O)cc4)ccc1c23 | . | 11.8 | 53.0* | 3.1 | -7.0 | -3.5 | + | +
CCN(CC)c1ccc(/C=N/Nc2ccccc2)c(O)c1 | 3.9 | 16.8 | 1.8 | 2.4 | 7.4 | 0.6 | . | .
COC(=O)C(Cc1c[nH]c2ccccc12)N1CCS(=O)(=O)CC1 (configuration not stated) | 0.1 | 1.6 | -0.2 | 1.5 | 7.4 | 2.0 | . | .
CC(C)(c1ccc(O)cc1)c1ccc(O)cc1 | 3.0 | 5.6 | -1.6 | 3.1 | -10.6 | 2.5 | . | .
Cc1ccc(S(=O)(=O)N2C[C@H]3C(=O)C[C@@H](c4cccc(C)c4)N(S(=O)(=O)c4ccc(C)cc4)[C@H]3C[C@H]2c2ccccc2)cc1 | . | . | -1.4 | . | . | . | . | .
CCN(CC)S(=O)(=O)c1ccc(NS(=O)(=O)c2cccs2)cc1 | -3.4 | 0.3 | -6.2 | -0.2 | -6.2 | -0.7 | . | .
COCCn1nnnc1C(c1ccccc1OC)N1CCN(c2ccccc2)CC1 (configuration not stated) | 0.6 | -2.3 | 40.1* | 1.5 | -0.6 | 2.6 | 60.2* | 41.5*
CCOc1ccc2oc(C(=O)OCC(=O)NCC3CCCO3)c(C)c2c1 (configuration not stated) | . | 4.5 | 39.4* | . | . | . | 16.5 | 13.0*
CCCc1n[nH]c2c1C(=O)C(C(=O)OC)C(C)(C)C2 (configuration not stated) | 2.8 | -7.8 | 6.2 | 0.9 | 2.6 | -1.9 | . | .
Cc1nc2oc(C(=O)c3ccc(Br)cc3)c(N)c2c2c1COC(C)(C)C2 | -5.6 | 12.7 | 4.3 | -1.1 | 2.0 | 13.3 | . | .
Cc1ccc(NC(=O)CN(C)C(=O)CSc2nnc(C(F)(F)F)n2C)cc1 | 5.2 | -1.2 | 3.9 | . | -0.8 | -5.8 | . | .
O=C(c1cc(-c2ccco2)nc2ccccc12)N1CCCC(C(F)(F)F)C1 (configuration not stated) | . | 2.1 | 101.9* | -1.7 | 9.6 | -7.3 | + | +
CSCC[C@H](NC(=O)COc1ccc(Cl)cc1)C(=O)N1CCC2(CC1)NCCc1[nH]cnc12 | -0.5 | 0.8 | 59.1* | -0.1 | 9.8 | -2.9 | 119.6* | 111.4*
Cc1cc(NCCCO)n2nc(-c3cccs3)cc2n1 | -0.8 | 0.4 | 33.5* | -1.1 | -7.3 | -2.5 | 67.6* | 55.9*
O=C(O)c1cc(-c2ccc(/C=N/Nc3ccc([N+](=O)[O-])cn3)o2)ccc1Cl | . | 4.4 | -4.5 | . | . | . | . | .
